The whole screen tested about 4,100 compounds, of which about 1,600 (39%) were called active. Not shown: some 25% with an inconclusive outcome. Calls follow the shape of the dose curve; as a rule, active = well fitted inhibition curve with a large enough effect; inconclusive = small, poorly fitted or top-dose-only effect; inactive = no such curve, though single readings can be large or run the other way. The list shows a part of the results.
assay: qHTS Validation assay for Inhibitors of Plasmodium falciparum Dd2 growth in vitro; also: nearly all actives have a fitted effect of over 70% in size; conditions: P. falciparum Dd2 in RBCs, SYBR Green growth, 72 h; series mostly up to 28.7 µM; activity change, negative = inhibition: at the top concentration
Summary of the method: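 P. falciparum Dd2-infected red blood cells (2.5% hematocrit, 0.3% parasitemia) grown 72 h at 37 °C under 5% O2 with compounds in a titration, 29 uM to 0.5 nM final. Growth read as SYBR Green-1 fluorescence after ~16 h lysis; artesunate 300 nM as positive control.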
% is scaled to controls: 0 for no effect and ±100 for the full control effect; potency is read from the fitted curve at half-maximal effect.

SMILES | activity change, negative = inhibition | Potency
COc1ccc(C2=CC(c3ccc(F)cc3)n3ncc(C(=O)Nc4ccc(C)cc4)c3N2)cc1 (configuration not stated) | – | 2.37 µM (active)
Cn1cnc(C(=O)NCC(=O)N2CCCCCNC(=O)CC2c2ccccc2)c1 (configuration not stated) | 4.59% (inactive) | –
Cc1nc(-c2ccccc2)n(CC(=O)Nc2ccc(Cl)cc2)c(=O)c1CCO | – | 16.8 µM (active)
CC(C)CCN1CCC2(CC1)CC(=O)N(c1ccccc1)c1ccccc1O2 | -9.65% (inactive) | –
CCCOc1cccc(C2c3c(oc4cc(C)c(C)cc4c3=O)C(=O)N2CCCN2CCOCC2)c1 (configuration not stated) | – | 13.3 µM (active)
CN(C)S(=O)(=O)N1CCC(N2C(=O)C(OCC3CC3)C23CCCCC3)CC1 (configuration not stated) | -24% (inactive) | –
COc1ccc2c(C)c(C(=O)N3CC(Oc4c(C)cccc4C)C3)oc2c1 | 41.8% (inactive) | –
CCOc1cc(CN2CCCC(N3CCN(c4ccc(F)cc4)CC3)C2)ccc1OC (configuration not stated) | -9.71% (inactive) | –
CN(Cc1ccc(-c2ccccc2)cc1)C(=O)C1CC1 | 11.1% [at 43.1 µM] (inactive) | –
Cc1cc(Br)ccc1NC(=O)c1ccc(NS(=O)(=O)c2c(C)noc2C)cc1 | 25% (inactive) | –
O=[S+]1([O-])NCC2(CCN(CC3CC3)CC2)Nc2ccccc21 | 23.9% [at 43.1 µM] (inactive) | –
COc1ccc(C(=O)N2CCc3nn(Cc4ccccc4)c(=O)n3CC2)cc1F | 8.65% (inactive) | –
Cc1ccc(CN2CCCN(Cc3ccncc3)C(c3ccccc3)CC(=O)NCC2)s1 (configuration not stated) | – | 2.66 µM (active)
O=C(CSc1nc(Nc2ccccc2)nc(N2CCOCC2)n1)Nc1cc(Cl)ccc1O | – | 2.37 µM (active)
CCN(CC)CCCNC(=O)C1CCN(S(=O)(=O)CC)CC1 | 9.31% (inactive) | –
Cc1c(CN2CCN(CC(C)(C)C)C(CCO)C2)[nH]c2ccccc12 (configuration not stated) | – | 9.44 µM (active)
COc1ccc(-n2cc(CNCCCn3ccnc3)c(-c3ccccc3Cl)n2)cc1 | – | 3.35 µM (active)
CCC(=O)N(C1=C(NC(C)C)C(=O)c2ccccc2C1=O)C(C)C | – | 2.37 µM (active)
Cc1cccn2c(=O)c3cc(C(=O)NCCc4ccc(S(N)(=O)=O)cc4)n(C)c3nc12 | 52.4% (inactive) | –

SMILES | activity change, negative = inhibition | Potency
O=C(N/N=C/c1ccccn1)c1ccccc1 | -1.81% (inactive) | –
CCOc1ccc(-n2nc3cc(C)c(NC(=O)c4cc(OCC)c(OCC)c(OCC)c4)cc3n2)cc1 | 57.9% (inactive) | –
CC(C)N1C(=S)N(Cc2ccco2)C(=O)C1CC(=O)Nc1ccccc1 (configuration not stated) | – | 1.68 µM (active)
Cc1nnc(-c2cc(Nc3cccc(N(C)C)c3)ccn2)n1Cc1ccccc1 | -11% [at 43.1 µM] (inactive) | –
CCOC(=O)c1[nH]c(Cc2[nH]c(C(=O)OCC)c(C)c2CCC(=O)OC)c(CCC(=O)OC)c1C | – | 5.31 µM (active)
CCOC(=O)c1nnn(-c2nonc2-n2cccc2)c1CN1CCC(C(=O)OCC)CC1 | – | 4.73 µM (active)
Cc1noc(C)c1NC(=O)N1CCC(c2n[nH]c(=O)n2-c2ccccc2)CC1 | 21.1% (inactive) | –
Cc1cc(C)c(CN2C(=O)c3ccccc3S(=O)(=O)c3ccc(C(=O)OCC4CCCO4)cc32)c(C)c1 (configuration not stated) | – | 6.68 µM (active)
COc1ccc(CNC[C@H]2O[C@H](Cc3cc(-c4ccccc4)on3)CC[C@@H]2O)cc1 | – | 3.85 µM (active)
COCCNC(=O)[C@@H]1C[C@@H](O)CN1C1CCN(C(=O)Cc2ccccc2)CC1 | 0.0678% (inactive) | –
O=C1NC(=NC2CCCCC2)C2(CCN(Cc3ccccc3)C2)N1c1cc(F)cc(F)c1 (configuration not stated) | – | 4.22 µM (active)
Cc1cc(C)c(/C=C/c2onc(C)c2S(=O)(=O)N2CCC(C(=O)Nc3ccc(Cl)c(C(F)(F)F)c3)CC2)c(C)c1 | – | 10.6 µM (active)
Cc1ccc(-n2ncc3c(NCc4ccco4)ncnc32)cc1C | – | 15 µM (active)
CN(C)C(=O)c1ccc(N2CCC(NCCC3=CC[C@H]4C[C@@H]3C4(C)C)CC2)cc1 | 0% (inactive) | –
Cc1cc(NC2CCCCC2)nc(NCc2ccccc2)n1 | – | 16.8 µM (active)
O=C(NC(c1ccc(Cl)cc1)c1cc(Cl)c2cccnc2c1O)c1cccnc1 (configuration not stated) | – | 5.96 µM (active)
CCOc1ccc(/C=C/C(=O)Nc2ccc3nc(N(CC)CC)cc(C)c3c2)cc1OC | – | 1.88 µM (active)
O=C1NC2(CN(Cc3ccc(F)cc3)C2)Oc2ccccc21 | -14.2% [at 43.1 µM] (inactive) | –
Cc1nc(N2CCN(C)CC2)c2c3c(sc2n1)CCCC3 | 63.3% (inactive) | –

SMILES | activity change, negative = inhibition | Potency
CCOC(=O)c1cc(-c2ccc(OC)cc2)n(CCC(=O)Nc2cccc(C(C)=O)c2)c1C | – | 0.211 µM (active)
CC1CCCN(Cc2c(O)ccc3c4c(c(=O)oc23)CCCC4)C1 (configuration not stated) | – | 6.68 µM (active)
CCOC(=O)c1[nH]c(C)c(CCC(=O)N2CCN(c3cc(Cl)ccc3C)CC2)c1C | – | 1.19 µM (active)
Cc1cnc(CC2CCCN(S(=O)(=O)c3ccccc3)C2)n1CC1CC1 (configuration not stated) | – | 6.68 µM (active)
Cc1ccc(Cl)cc1NC(=O)CCn1cnc2ccccc2c1=O | 35.2% (inactive) | –
CC(=O)N1CCC([C@@H]2CN(C3CCN(CC(C)C)CC3)C[C@H]2CO)CC1 | 11.4% (inactive) | –
COc1ccc(NC(=O)Cn2cccc2-c2nc(-c3ccc(OC)c(F)c3)no2)cc1 | – | 4.73 µM (active)
CCCNC(=O)c1ccc(N2CCC3(CC2)CC(c2cccc(Br)c2)=NO3)c(NC(=O)c2ccco2)c1 | – | 2.99 µM (active)
COc1ccc(C(CCN2CCCCC2)c2c(O)cc(OC)cc2OC)cc1 (configuration not stated) | – | 1.33 µM (active)
CCc1c(C)[nH]c2ccccc2c1=O | – | 10.6 µM (active)
Cc1nn2c(c1-c1ccccc1-c1ccccc1)N(CC1CC1)CCC2 | – | 0.968 µM (active)
CCOC(=O)C1=C(C)N=c2s/c(=C\c3ccc(OCC(=O)O)cc3)c(=O)n2C1c1ccccc1OC (configuration not stated) | -9.3% (inactive) | –
CC1(CCCCN2CCOCC2)COc2ccc(C(=O)Nc3ccc4[nH]ccc4c3)cc2N1 (configuration not stated) | 2.89% (inactive) | –
COc1cccc([S+](=O)([O-])N2CCC3(COc4ccccc4C(=O)N3)C2)c1 (configuration not stated) | 5.79% (inactive) | –
Cc1nccn1C1(C(=O)O)CCN(Cc2ccc(-c3ccn[nH]3)o2)CC1 | 93.2% (inactive) | –
Cc1cc(NC2C3CC4CC(C3)CC2C4)n2nnnc2n1 (configuration not stated) | -20.8% (inactive) | –
COc1cc(-c2nc(-c3c(C)noc3C)cc3c2cc(C)n3CCN(C)C)ccn1 | – | 17.2 µM (active)
CC(C)Cn1c(-c2ccco2)nc2c(c(=O)c3ccccc3n2C)c1=O | – | 9.44 µM (active)
O=C(NCc1ccccc1)c1ccccc1OC1CN(Cc2ccc(O)c(F)c2)C1 | – | 15 µM (active)
